Compound activity from PubChem BioAssay.
IL-2 act: qHTS of IL-2 Activators. IL-2 activation reporter assay, cell-based qHTS; stimulated with anti-CD3/CD4/CD28 beads; in transgenic mouse T cells. activation, % (series mostly up to about 46 µM). hit rate 0.065% among 360,000. AID 652025, 2013; in the data active = activation above about 50%; inconclusive = mostly about 30% to 49%; also: 0% is about no effect
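Readout: EGFP and DsRed signals by fluorescent plate cytometry. Unstimulated transgenic mouse T cells received compound 60 min before antibody-bead stimulation, then incubated 18 h at 37 degrees C.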
ELG1 repair inh: qHTS screen for small molecules that inhibit ELG1-dependent DNA repair in human embryonic kidney (HEK293T) cells expressing luciferase-tagged ELG1; AID 504467, 2011; Potency, µM (doses to about 46.1 µM), for inactives: at the highest dose activity change, negative = inhibition, most hits filed as inhibitors; HEK293T ELG1-luciferase reporter, luminescence, 16 h; DNA damage induced by 5-fluorouridine; hit rate 2.3% among 330,000; also: potency is read from the fitted curve at half-maximal effect; % is scaled to controls: 0 for no effect and ±100 for the full control effect; nearly all actives have a fitted effect of over 55% in size
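In this reporter screen, reduction of luminescence relative to DMSO vehicle indicated activity. Compounds and 5-fluorouridine were added together to 2,000 cells per well, incubated for 16 hr at 37 °C, then developed with ONE-Glo.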
BRCA1 expr up: qHTS Assay to Identify Small Molecule Activators of BRCA1 Expression; Potency, µM (top dose mostly 46.1 µM), for inactives: at the top dose activation, most hits filed as activators; MCF7-BRCA1-FFLuc reporter, luminescence, 48 h; response scale: scaled: vehicle 0%, 10 µM genistein 100%; hit rate 1.1% among 380,000; AID 624202, 2012; also: potency is read from the fitted curve at half-maximal effect; nearly all actives have a fitted effect of over 80% in size
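Using MCF7 cells harboring a BRCA1 firefly luciferase reporter, plated 2 h before compound pinning, the screen measured luminescence after 48 h incubation. Responses were normalized to DMSO and 10 microM genistein, then fitted for concentration-effect.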
Nrf2 ARE act: qHTS of Nrf2 Activators | Potency, µM (doses to about 46.1 µM), for inactives: at the highest dose activation, most hits filed as activators | hit rate 0.31% among 410,000 | AREc32 ARE-luciferase reporter (MCF7-derived line), luminescence, 24 h; also: potency is read from the fitted curve at half-maximal effect; % of control where 0% means no effect; nearly all actives have a fitted effect of over 65% in size
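Reporter line AREc32 (ARE-Fluc), seeded overnight in OPTI-MEM with 5% FBS; compound pin-transferred, 24 hr at 37 deg C, 5% CO2; luminescent read-out.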
Numbers without * were called inactive; u = inconclusive; x = not tested or not shown; [ ] = remark or other dose. Most compounds without a hit are left out; they make up all but 3.1% or so of the library. Unless noted, calls follow the shape of the dose curve; as a rule, active = well fitted curve in the direction sought with a large enough effect; inconclusive = small, poorly fitted or top-dose-only effect, or another doubt; inactive = no such curve, though single readings can be large; an effect the other way counts as inactive or inconclusive.

SMILES | IL-2 act | ELG1 repair inh | BRCA1 expr up | Nrf2 ARE act
C(/C=C/c1ccccc1)=N/N1CCN(c2ccccc2)CC1 | -1 | u | 7.9µM* | 0%
Cc1ccc(NC(=O)CN2CCOCC2)c(Br)c1 | -3 | u | 66% | 3%
Cc1cccc(-n2c(O)c(C=Nc3ccccc3O)c3ccccc3c2=O)n1 | 3 | 23µM* | 7% | 6%
Cc1cccc(C)c1NC(=O)C1(C)CSCC(=O)N1CCc1ccccc1F (configuration not stated) | 1 | x | x | x
Cc1nc2ccccc2c(=O)n1/N=C/c1ccc(O)cc1O | -2 | -15% | 14% | 0%[9.22 µM]
C=CCn1c(=O)c2ccccc2n2c(SCC(=O)Nc3sc(C)c(CC)c3C(=O)OCC)nnc12 | -5 | u | -37% | 0%
COc1ccc(N2CCN(C(=O)c3ccc(CNS(=O)(=O)c4ccc(C)cc4)cc3)CC2)cc1 | -2 | -13% | -23% | 0%
CCCN1CNc2c(c(=O)[nH]c(=S)n2CCc2ccccc2Cl)C1 | x | x | 32% | x
COc1ccc(C(=O)NCC(=O)OCC(=O)c2ccc3ccccc3c2)cc1 | x | x | 3% | x
O=C(/C=C/c1cccc(F)c1)Nc1nccs1 | 1 | u | u | 10µM*
Nc1cc(Cl)nc(N/N=C/c2ccc([N+](=O)[O-])cc2)n1 | -1 | -4% | 22% | 0%
CCCc1nc2ccc(NC(=O)NCCC(=O)OCC)cc2c(=O)n1Cc1ccc(Cl)cc1 | -3 | 21µM* | -6% | 0%
CC1CCN(C(=O)CN2c3ccc(Br)cc3-c3ccccc3S2(=O)=O)CC1 | x | x | x | 4%
O=C(c1ccc2nsnc2c1)N1CCN(c2ccc([N+](=O)[O-])cc2)CC1 | -1 | 16µM* | -39% | 5%
O=C(c1cc2cc(Cl)ccc2o1)N1CCCC1 | 5 | u | u | 1%
COc1ccccc1C(=O)COC(=O)c1ccccc1O | 0 | u | -30% | u
CCCc1nc2ccc(NC(=O)c3cccs3)cc2c(=O)n1Cc1ccc(Cl)cc1 | -4 | 16µM* | -45% | -1%
CC(=O)n1cc([C@@H]2C=C(C(=O)N3CCN(Cc4ccccc4)CC3)O[C@H](OCc3ccc(CO)cc3)C2)c2ccccc21 | 0 | 9.2µM* | -50% | 8%
CCCCN(Cc1ccccc1)S(=O)(=O)c1ccc2c(c1)CC(C)N2C(=O)CC (configuration not stated) | x | x | 10% | -1%
CCOc1ccccc1NS(=O)(=O)c1ccc2c(c1)CC(C)N2C(=O)C1CC1 (configuration not stated) | x | x | x | 0%
C=CCn1c(N)c(C(=O)OC(C)CC)c2nc3ccccc3nc21 (configuration not stated) | -2 | -26% | -23% | -1%
Cc1cc2c(Nc3cccc(O)c3)ncnc2s1 | 0 | 5% | 39% | 5%
CCc1ccc2oc(-c3cccc(NC(=O)C(C)(C)Oc4ccc(Br)cc4)c3)nc2c1 | x | x | 4% | -1%
Clc1ccc(COn2nnc3ccccc32)c(Cl)c1 | 0 | x | 5.6µM* | 26%
O=C(C1=C[C@H](c2ccccc2)C[C@H](OCc2ccc(CO)cc2)O1)N1CCN(Cc2ccc3c(c2)OCO3)CC1 | -1 | 8.2µM* | -32% | 6%
SMILES | IL-2 act | ELG1 repair inh | BRCA1 expr up | Nrf2 ARE act
CCCSC1=C(C#N)C(c2ccc(OC)cc2)C2=C(CC(C)(C)CC2=O)N1 (configuration not stated) | -3 | -8% | -30% | 0%
Cc1nnc(NCc2ccco2)s1 | 0 | 15% | 1% | 0%
O=C(NCC(c1ccc(Cl)cc1)N1CCCCC1)c1ccccc1F (configuration not stated) | x | x | x | 4%
O=C(CSc1nc2nn(-c3ccccc3)c(=O)c-2c2n1CCCCC2)Nc1ccc(OC(F)F)cc1 | -1 | 13µM* | -30% | 3%
C=CC[n+]1ccc(/C=C2\C=Cc3cc(C)ccc3N2CC)c2ccccc21 | -1 | 1.3µM* | -77% | -4%
Cc1ccc(/C=C/C(=O)c2ccccc2O)cc1 | -1 | u | 0% | 15%
Cc1c(C(C)NC(=O)c2cc(COc3cccc4cnccc34)on2)cnn1C (configuration not stated) | -1 | 3.7µM* | -20% | 0%
CC1CCC/C=C/C(=O)c2c(O)cc(O)cc2CC(=O)O1 (configuration not stated) | 0 | 8.2µM* | -89% | -3%
COc1cc(OC)cc(-c2cc3nc(C)c(CCC(=O)NCc4ccccc4)c(C)n3n2)c1 | 4 | 21µM* | -65% | -2%
COc1cc2c(cc1OC)CN(c1ccc(-c3ccccc3OC)nn1)CC2 | 5 | u | -57% | 4%
COc1ccccc1C1NC(=O)c2n[nH]c(-c3cccs3)c21 (configuration not stated) | x | x | -23% | 0%
CCn1c(O)c(/C=N/N=C/c2ccc(OC)cc2)c2cc(C3=NNC(=O)CC3)ccc21 | 215* | 5% | -6% | 1%
COC(=O)[C@@]12CCCCN1[C@H](c1ccc(-c3ccc(F)cc3)c(OC)c1)[C@H]1C(=O)N(C)C(=O)[C@H]12 | -1 | 13µM* | -66% | -1%
COc1cc(/C=C/C(=O)c2ccc(NS(=O)(=O)c3ccc(C)cc3)cc2)cc(OC)c1O | 4 | 10µM* | -94% | u
Cc1[nH]c2ccc(C(=O)Nc3ccncc3)cc2c1C | 1 | 12µM* | 16% | 4%
Fc1ccc2nncc(SCc3ccccc3Cl)c2c1 | 0 | x | -47% | 5.6µM*
CC(=O)Nc1ccc(S(=O)(=O)N2CCN(S(=O)(=O)c3ccccc3)CC2)cc1 | 0 | 3% | 8% | 0%
COC(=O)c1c(C)nc(C)c(C(=O)OC)c1-c1cccs1 | -1 | -3% | -22% | 0%
O=C(CCl)Nc1nc(-c2ccco2)c(-c2ccco2)s1 | 2 | -8% | -38% | 11µM*
O=C(CSc1nnc(-c2ccccn2)o1)Nc1ccc(F)cc1 | -2 | u | 114% | 4%
COc1cc(-c2ccc3oc(-c4ccsc4)cc(=O)c3c2)cc(OC)c1OC | 0 | 16µM* | -71% | -4%
Nc1nc(N)c(N=O)c(Nc2cccc(Cl)c2)n1 | -1 | x | -22% | 0%
CCOc1ccc(C(=O)N(Cc2ccc(C(C)C)cc2)Cc2ccco2)cc1 | x | x | x | 1%
